The text below walks through data of PubChem BioAssay AID588722 (National Center for Advancing Translational Sciences (NCATS), 2011).

Structures are written as SMILES. The source made the active and inactive calls.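 How the source made its calls: active means potency under 20 µM; inactive means the rest.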

This test is described as follows: High Content Assay for Compounds that inhibit the Assembly of the Perinucleolar Compartment:Cell Migration. The settings on record: PC3M cell invasion in 3D collagen microchannel, Hoechst imaging. From the text: The perinucleolar compartment (PNC) is a non-membrane-bound nuclear subdomain that is associated with but structurally distinct from the nucleolus. The PNC is a heritable trait, in which the number of PNCs per cell in daughter cells often mimics that of their mother cells. The PNC is heterogeneous in shape, is stable through interphase, disassembles during mitosis, and reassembles in early G1. The PNC is concentrated with newly synthesized RNA polymerase III (pol III) RNAs (MRP RNA, RNAse P H1 RNA, hY RNAs[hY1, 2, 5], Alu RNA, and SRP [7SL] RNA) and RNA binding proteins (nucleolin, PTB, CUG-BP, KSRP, Raver1, Raver2, and Rod). […] In collaboration between Sui Huang from Northwestern University and the NCGC, a high content assay was developed and screened. The hits were then tested in follow-up assays. High-content tumor cell migration assays in 3-dimensional extracellular matrices are powerful tools for modeling and understanding the biology of this critical step in the process of metastasis. However, most of the available methods are not amenable to the throughput required by studies of comparative pharmacology or small scale screening. For this reason, we worked with BellBrook Labs(R) to test our compounds in their automated high-content tumor cell invasion assays.[35] A standard screening-sized plate with an array of embedded microchannels was designed and constructed from common thermoplastics. NIH Chemical Genomics Center [NCGC] NIH Molecular Libraries Probe Centers Network [MLPCN] MLPCN Grant: MH082371 Assay Submitter (PI): Sui Huang, Northwestern University, Feinberg School of Medicine, Cell and Molecular Biology, Chicago, Illinois.
PC3M cells were tested for invasion through 3D fibrillar collagen in the Iuvo Single Microchannel Plate, in the presence of varying levels of test compounds. Channels were prefilled with 820 nL of 3-dimensional type I collagen at 1 mg/mL, through the input port. Following gelation, 2,000 PC3M cells were seeded into the output port using growth media (RPMI + 10% FBS with antibiotics) in a volume of 5 microL. Cells were incubated in a 37 masculineC incubator inside a humidified container to control evaporation (Bioassay dish, Corning). Media including test compounds was changed daily for 5 days. At the end of the assay, cells were fixed and stained with Hoechst 33342, then imaged with 4x objective under epifluorescence. Under these conditions, we can reliably identify cells across the 140 microm height range of the microchannel. Test compounds were serially diluted by a factor of 3, to produce 10 concentrations ranging from 50 or 100 microM to 2.5 nM.
Take `COC(=O)c1c(-c2ccccc2)csc1NC(=O)c1c(-c2ccccc2)noc1C`: the compound was classed as inactive.
`Cc1c(NC(=O)COC(=O)c2cc(-c3ccc(-c4ccccc4)cc3)nc3ccccc23)c(=O)n(-c2ccccc2)n1C`: the Potency is 0.117 µM (active).
Same read-out and setting: then `CSc1nnc2c3ccccc3n(CCc3ccccc3)c2n1`, with 4.3 µM (active).
Consider `CN1c2ccccc2C(C)(C)C12CC(c1ccc(Cl)c(S(=O)(=O)N3CCCC3)c1)=NO2` (stereo unspecified), for which the Potency was 3.2 µM (active).
Still for that read-out and setting: the result for `N=c1c2c(-c3ccccc3)c(-c3ccccc3)n(Cc3ccccc3)c2ncn1CCCO` reads 11.5 µM (active).
Take `CCOC(=O)Cn1c(-c2nonc2NC(=O)c2ccccc2F)nc2ccccc21`: the outcome was inactive.
Still for that read-out and setting: then `COc1ccc(-n2c(SC(C)C(=O)Nc3ncc(Cl)cc3Cl)nc3ccccc32)cc1` (stereo unspecified), with “inactive”.
With `Cc1oc(-c2ccccc2Cl)nc1CSCC(=O)N1CCCC1`, the Potency is 6.2 µM (active).
Still for that read-out and setting: then `CCN(CC)C(=O)N1c2ccccc2C=Cc2ccccc21`, with 2.1 µM (active); and `COc1ccc(-c2nc(NC(=O)c3n[nH]c(=O)c4ccccc34)sc2C)cc1`, with 3.8 µM (active); and `O=C(Nc1cccnc1)c1cccs1`, with 1.6 µM (active).
